Assay outcomes: PubChem BioAssay, National Center for Advancing Translational Sciences (NCATS)
Only some compounds are listed: those with a hit (about 12% of all), similar ones and a draw of the others.
L3MBTL1 inh – qHTS Assay for the Inhibitors of L3MBTL1; Lethal(3)malignant brain tumor-like protein 1 (Homo sapiens), Q9Y468; AlphaScreen L3MBTL1–H3K9me1 peptide binding; Potency, µM (top dose mostly 57.1 µM), inactives show at the highest dose activity, negative = inhibition, actives largely listed as inhibitors; 0.66% of 230,000 active; further: on the % scale 0 is the no-effect control and ±100 the full control effect; nearly all actives have a fitted effect of over 60% in size
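AlphaScreen proximity signal between nickel-chelate acceptor and streptavidin donor beads (final 10 ug/mL) reports binding of 50 nM L3MBTL1 to 75 nM biotin-H3 K9me1 peptide; complex incubated with compounds 30 min at room temperature; cefsulodin titration as control.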
BAZ2B block – qHTS Assay for Inhibitors of BAZ2B. Bromodomain adjacent to zinc finger domain protein 2B (Homo sapiens), Q9UIF8. AlphaScreen BAZ2B-H3K14Ac peptide displacement. Potency, µM (titrated, usually from 114 µM), for the others: at the highest dose activity change, negative = inhibition, actives largely listed as inhibitors. 4.4% of 360,000 active. AID 504333, 2011; further: on the % scale 0 is the no-effect control and ±100 the full control effect; nearly all actives have a fitted effect of over 60% in size
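Compounds, titrated to a top concentration of 110 uM, were incubated 30 min at room temperature with preformed BAZ2B/acetyl-K14 H3 peptide complex (50 nM each). Proximity signal was measured by AlphaScreen after 20 min with beads.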
G9a inh – qHTS Assay for Inhibitors of Histone Lysine Methyltransferase G9a; Histone-lysine N-methyltransferase EHMT2 (Homo sapiens), Q96KQ7; G9a H3K9 monomethylation, AlphaScreen, 2 h; Potency, µM (titrated, usually from 102 µM), for the others: at the top dose activity, negative = inhibition, hits mostly inhibitors; 8.8% of 350,000 active; AID 504332, 2011; further: on the % scale 0 is the no-effect control and ±100 the full control effect; nearly all actives have a fitted effect of over 75% in size
Target sequence (Q96KQ7 913-1193 limits assumed): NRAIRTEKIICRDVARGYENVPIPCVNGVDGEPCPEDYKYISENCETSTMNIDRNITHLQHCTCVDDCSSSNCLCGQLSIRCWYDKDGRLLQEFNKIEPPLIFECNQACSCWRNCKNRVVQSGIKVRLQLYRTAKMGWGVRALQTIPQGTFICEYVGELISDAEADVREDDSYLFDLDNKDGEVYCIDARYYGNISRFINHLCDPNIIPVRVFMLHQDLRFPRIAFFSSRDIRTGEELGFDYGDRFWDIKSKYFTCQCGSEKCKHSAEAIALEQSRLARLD
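Step 1: enzyme (final 20 nM) with compound, 15 min RT. Step 2: substrate peptide 500 nM and SAM 20 uM, 2 h RT. Step 3: anti-H3K9me1 antibody and AlphaScreen beads, 10 min, then plate read.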
Sfp inh – qHTS Assay for Inhibitors of Bacillus subtilis Sfp phosphopantetheinyl transferase (PPTase); AID 1490, 2009; Biochemical Sfp PPTase activity, qHTS; Potency, µM, without a hit: largest response in the series, negative = inhibition, actives largely listed as inhibitors; 4'-phosphopantetheinyl transferase ffp (Bacillus subtilis), Q9F4F7; 3.5% of 310,000 active;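 further: the enzyme is Sfp with the accession as filed and its product quenches rhodamine fluorescence; 0% = enzyme reaction without inhibitor and -100% = no enzyme wells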
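Step 1, compound plus 15 nM Sfp-PPTase, 15 min, room temperature. Step 2, add rhodamine-CoA (5 uM) and BHQ-2-YbbR (12.5 uM). Step 3, read 525/598 nm fluorescence at 0 and 30 min.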
HP1b binding inh – HTS for Inhibitors of HP1-beta Chromodomain Interactions with Methylated Histone Tails. Chromobox protein homolog 1 (Homo sapiens), P83916. AlphaScreen HP1-beta / biotin-H3K9me3 peptide binding. Potency, µM (highest dose often 114 µM), inactives show at the top dose activity change, negative = inhibition, usual class: inhibitors. 0.56% of 390,000 active. AID 540317, 2011; further: nearly all actives have a fitted effect of over 70% in size
Target sequence (P83916 whole entry, looked up): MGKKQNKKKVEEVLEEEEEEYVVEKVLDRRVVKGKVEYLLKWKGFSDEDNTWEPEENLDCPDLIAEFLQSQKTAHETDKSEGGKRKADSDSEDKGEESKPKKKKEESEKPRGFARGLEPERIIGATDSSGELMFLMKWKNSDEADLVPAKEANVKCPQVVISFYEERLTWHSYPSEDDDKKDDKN
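Compound inhibition of the preformed complex between 50 nM HP1-beta and 50 nM biotinylated H3K9me3 peptide was read by AlphaScreen. Buffer was PBS pH 7.4 with 0.01% Tween-20. Incubations ran 30 min at room temperature, with 10 ug/mL donor/acceptor beads.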
JMJD2A Tudor inh – qHTS Assay for Inhibitors of JMJD2A-Tudor Domain; Lysine-specific demethylase 4A (Homo sapiens), O75164; AlphaScreen JMJD2A-Tudor / H3K4me3 peptide binding; Potency, µM (series often up to 114 µM), for the others: at the highest dose activity change, negative = inhibition, actives largely listed as inhibitors; 4.4% of 390,000 active; AID 504339, 2011; further: on the % scale 0 is the no-effect control and ±100 the full control effect; nearly all actives have a fitted effect of over 50% in size
Active calls of the source: *; ? = inconclusive; nt = no result given; ! = a repeat was not active; [ ] = another dose, or the depositor's remark. The call rests on the fitted dose curve; in most records, active means well fitted curve in the direction sought with a large enough effect; inconclusive means small, poorly fitted or top-dose-only effect, or another doubt; inactive means no such curve, though single readings can be large; an effect the other way counts as inactive or inconclusive. Potency means the concentration at half of the fitted maximal effect.

SMILES	L3MBTL1 inh	BAZ2B block	G9a inh	Sfp inh	HP1b binding inh	JMJD2A Tudor inh
NC(=O)c1ccc(-n2c(CCC(=O)O)ccc2-c2cccs2)cc1	nt	-32%	28µM*	-15%	?	-26%
CCOc1c(C)cc(-c2ncccc2O)cc1C	2%	-1%	-11%[59 µM]	3%	25%	89µM*!
Cc1nc(C(=O)N2CCc3c([nH]c4ccccc34)C2c2ccccn2)cs1 (stereo unspecified)	-5%	-23%	-10%	18%	-17%	-29%
CCN(C(=O)CSc1nc(-c2ccccc2)no1)c1cccc(C)c1	nt	143%	8%[59 µM]	nt	147%	92%
COc1ccc(N=C2S/C(=C\c3ccc(Cl)c([N+](=O)[O-])c3)C(=O)N2CCN(C)C)cc1	nt	16µM*	?	40µM*	16µM*	35µM*
CC(C)(C)c1ccc(C(=O)NC(=S)NNC(=O)COc2ccccc2)cc1	nt	?	25µM*	-19%	-18%	?
Cc1ccc(C(=O)N2CC(=O)Nc3ccc(F)cc3C2c2ccccc2)cc1 (stereo unspecified)	nt	-12%	?	5%	-1%	-16%
Oc1ccccc1/C=N/Nc1nc2ccccc2o1	-11%	-2%	nt	11%	31%	-24%
COc1ccc(CNC(=O)CCc2ccc(S(=O)(=O)N3CCCCCC3)cc2)cc1	-4%	1%	5%[2.33 µM]	nt	30%	-3%
COc1cccc(-c2nc(N3CCCC3)c3ccccc3n2)c1O	5%	?	nt	-15%	-9%	?
CC(Sc1ccc2nnc(-c3ccc(F)cc3)n2n1)C(=O)O (stereo unspecified)	5%	-11%	3.5µM*	-2%	-16%	?
CC1CN(S(=O)(=O)c2ccc(C(=O)N(CCCN(C)C)c3nc4cc5c(cc4s3)OCCO5)cc2)CC(C)O1 (stereo unspecified)	-9%	-5%	50µM*	nt	4%	-36%
COc1ccc(C(CNC(=O)COc2cc(C)cc(C)c2)N2CCOCC2)cc1 (stereo unspecified)	nt	-38%	-7%[59 µM]	nt	25%	-24%
CN(C)c1ccc(C(=O)NC2CCCc3ccccc32)cc1 (stereo unspecified)	-10%	-29%	24%[12.7 µM]	14%	28%	-4%
CCc1ccccc1N1CSC2=C(C#N)C(c3cc(OC)c(OC)cc3OC)CC(=O)N2C1 (stereo unspecified)	nt	50µM*	?	0.89µM*	-75%	8.9µM*
Cc1cnc(C(=O)Nc2nnc(C)s2)cn1	9%	?	2µM*	79µM*	33%	1.1µM*
CCOC(=O)c1cnc2ccc(C)cc2c1Nc1ccc(N(CC)CC)cc1	nt	3.5µM*	4.5µM*	nt	10µM*	13µM*
CC(C)OC(=O)c1cn(-c2ccccc2)nc1-c1ccco1	-6%	-9%	7.9µM*	8.9µM*	17%	-16%
CCOC(=O)N1CCN(C(=O)CCCCn2c(=S)[nH]c3ccsc3c2=O)CC1	nt	-32%	32µM*	79µM*	20%	?
CCc1ccc(NC(=O)C(C)OC(=O)c2cccc(S(=O)(=O)N3CCc4ccccc4C3)c2)cc1 (stereo unspecified)	21%	15%	7.9µM*	89µM*	28%	-19%
CC(C)COc1ccc(C(=S)N2CCCC2)cc1	nt	nt	nt	nt	8%	-22%
OC(COc1ccccc1)CN1CCN(C(c2ccccc2)c2ccccc2)CC1 (stereo unspecified)	-2%	?	11%	8%	9%	-33%
O=S(=O)(c1ccc2nc(Nc3ccccc3)ccc2c1)N1CCCCC1	nt	40µM*	nt	50µM*	24%	28µM*
COc1cccc(CNCC(=O)Nc2ccc(N3CCOCC3)cc2)c1	-4%	50µM*	3.5µM*	-18%	?	25µM*
CC(CC(C)(C)C)CP(=O)(O)CC(C)CC(C)(C)C (stereo unspecified)	nt	nt	nt	11%	nt	nt
SMILES	L3MBTL1 inh	BAZ2B block	G9a inh	Sfp inh	HP1b binding inh	JMJD2A Tudor inh
C[C@@]1(C(=O)O)NCCc2cc(O)c(O)cc21	nt	nt	nt	56µM*	nt	nt
Cc1[nH]nc(SCC(=O)N2CCC(C)CC2)c1[N+](=O)[O-]	nt	-26%	?	89µM*	30%	1%
Cc1cc(Cl)ccc1NC(=O)CCN1C(=O)NC(C)(C)C1=O	7%	7%	-13%[2.33 µM]	nt	34%	7%
COc1ccc(N2CCN(c3nc4cc(C)ccc4cc3C=O)CC2)cc1	nt	13µM*	25µM*	-5%	?	22µM*
CCN1CCc2c(sc(NC(=O)c3ccc(S(=O)(=O)N(CC)c4ccccc4)cc3)c2C(N)=O)C1	nt	-25%	?	7%	-7%	-27%
O=C(c1cc(COc2ccc(F)cc2Cl)on1)N1CCCCCCC1	nt	46%	62%	0%	79%	20µM*
O=S(=O)(Nc1cccc2cccnc12)c1ccccc1O	nt	nt	nt	12%	nt	32µM*
C=CCn1c(SCC(=O)c2ccc(O)c(O)c2)nnc1-c1cccc(C)c1	?	50µM*	?	nt	-8%	?
CC(=O)/C=C/c1ccccc1O	8%	-1%	-4%	26%	16%	-10%
COc1ccc(-c2nnc3ccc(SCC(=O)N4CCN(c5ccccc5)CC4)nn23)cc1	nt	nt	nt	nt	34%	?
COC(=O)NNC(=O)c1ccc(Cl)cc1Cl	0%	13%	-7%[59 µM]	-1%	19%	-7%
CCCCn1cnc2cc(NCc3ccccc3Cl)ccc21	nt	35µM*	14µM*	nt	?	40µM*
Cc1cc(C)n(-c2nc3cc(Cl)ccc3nc2Nc2ccc(C)c(F)c2)n1	nt	-9%	-27%[59 µM]	nt	53%	17%
O=C(Nc1c(C(=O)N2CCN(c3ccccc3)CC2)oc2ccccc12)c1ccc(Br)o1	nt	-28%	?	nt	32%	-21%
Cc1ccccc1CSc1nnc(-c2ccccn2)n1C	-5%	79µM*	-4%	3%	32%	-5%
CSc1nc2ccc(Nc3nc(N4CCOCC4)nc(N4CCOCC4)n3)cc2s1	7%	1%	16µM*	-16%	3%	-36%
